# Unmarked numbers belong to inactive results. No rule for the calls is given here.
# Target: VTCN1, Q7Z7D3
# Sequence (Q7Z7D3 whole entry): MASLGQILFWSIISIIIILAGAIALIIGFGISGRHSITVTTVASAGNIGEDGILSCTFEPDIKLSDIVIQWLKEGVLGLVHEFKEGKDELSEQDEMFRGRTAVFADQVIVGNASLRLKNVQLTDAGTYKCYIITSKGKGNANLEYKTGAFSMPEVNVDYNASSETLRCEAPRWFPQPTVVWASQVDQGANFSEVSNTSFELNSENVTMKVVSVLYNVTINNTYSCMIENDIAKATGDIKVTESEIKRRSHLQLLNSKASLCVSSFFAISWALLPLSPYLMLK
row,Binder,binding in a display sort
1,design_609_7ee6ce64-4629-41e8-bcb4-ba0da017284d_1354_dldesign_0_cycle1_af2pred (protein) AVAAAKAAAAKDAEEVNKLKFEAVDGDAETVEAVMKEVKARREEWLAKAKADPAAKAVYEAAAEGMDKTEKALQSVLDALKKN,not found
2,design_609_7ee6ce64-4629-41e8-bcb4-ba0da017284d_1401_dldesign_0_cycle1_af2pred (protein) ALAALLEGLAKAAVIVARGIRRAARYAGDPRKAGFAFIVAGEQAFLVGRADPNPVAAAVLWLTGVLLIAIGLAIEAS,not found
3,design_609_7ee6ce64-4629-41e8-bcb4-ba0da017284d_1405_dldesign_0_cycle1_af2pred (protein) DLKKKIEAEAGKSYAEGVAESAAKIIAEIDPEIAPEYAEKVKKELTALAEKLADKSLETVYKEAKAIAKKVIEEAKKKK,not found
4,design_609_7ee6ce64-4629-41e8-bcb4-ba0da017284d_1448_dldesign_0_cycle1_af2pred (protein) AEEEARKERLEAAKKELNELRLKAADSGDAEKALEYAKQAEAVAEKAGIPEDGEKAARVIRSIAEALKKN,not found
5,design_609_7ee6ce64-4629-41e8-bcb4-ba0da017284d_1584_dldesign_0_cycle1_af2pred (protein) MNVEEAKKEAKEIRDETIAKMKAAKTPEEVAAVAHEGLQKLAEGAYKFKSNKEAEKIYEEARKEVIDAAREIAAALEAAA,not found
6,design_609_7ee6ce64-4629-41e8-bcb4-ba0da017284d_1630_dldesign_0_cycle1_af2pred (protein) AAGAAAVAAASKARGEALFELAAKAKFGTEEEAKEAEAKRKALTAAAKAVKAAAGTADAAAVATAARAQAEAIL,not found
7,design_609_7ee6ce64-4629-41e8-bcb4-ba0da017284d_1721_dldesign_0_cycle1_af2pred (protein) SKLEEDKKKAEELKKEAEKLAEEAAKTTPEEAKKLRKELREKAKKVAEEVSPEIAKKVAEIAHEAQQKIAEAMQEIKK,not found
8,design_609_7ee6ce64-4629-41e8-bcb4-ba0da017284d_1726_dldesign_0_cycle1_af2pred (protein) AAAEEIAKAKAVYDKRKAKAQEYEKKGDYKGAANEYDIAAAQLGMAAAGLSPEAAAVAKALAEEAKKLAEEAEKKLAE,not found
9,design_609_7ee6ce64-4629-41e8-bcb4-ba0da017284d_1728_dldesign_0_cycle1_af2pred (protein) EAEKQALADAAKAAEKAAKAAKESPEKGAKAAKELAKAYPEVAKAANAAARYIEELGEEGVDAAEEILKHAIKTLKAKAAAL,not found
10,design_609_7ee6ce64-4629-41e8-bcb4-ba0da017284d_1733_dldesign_0_cycle1_af2pred (protein) SEKDKAIMEATFHANGALNLADVGGDKKEIEKEAKLAKEHAEKAAKLSSKEEGAKILEYVEKKVKEVEEKLKKL,not found
11,design_609_7ee6ce64-4629-41e8-bcb4-ba0da017284d_1771_dldesign_0_cycle1_af2pred (protein) KKEEALNYASEMRAYLIGAAAASKLPQAPQLEAEAREKAEKVGELLSPEVAKKIKELTEQAIAGTPEERKALAREIAELVKKAVEE,not found
12,design_609_7ee6ce64-4629-41e8-bcb4-ba0da017284d_1780_dldesign_0_cycle1_af2pred (protein) MEQAELRREMVRLVREAGRILEEKAPEYPEAKEAIELLRKAVFLAGDKEKAPEALELLKKAAEIAKEIDPEAAELIKEALELAKKWKE,not found
13,design_609_7ee6ce64-4629-41e8-bcb4-ba0da017284d_1790_dldesign_0_cycle1_af2pred (protein) NEADKEVEELTKKIKELTKKAKEALEKGNIEEAKKYAEEAMKAIKKAREIAPKASKELQKEASKAAAEAYEVYAEVEFKSK,not found
14,design_609_7ee6ce64-4629-41e8-bcb4-ba0da017284d_1936_dldesign_0_cycle1_af2pred (protein) SASEKTKEYLKKNDELGKKAAELSLKDEEKGLALAEKDVYIAIKASAILYKKGDEKALEHAKKFKEVAFKMLDE,not found
15,design_609_7ee6ce64-4629-41e8-bcb4-ba0da017284d_1938_dldesign_0_cycle1_af2pred (protein) EEELKKLIEEHMEKLAKEAEKADPEVGKEVKEALKKAKKLNVGEAISLFLSTGARAAKEIGKKDPEKGKKVKEIVDKALDEIFSK,not found
16,design_609_7ee6ce64-4629-41e8-bcb4-ba0da017284d_1964_dldesign_0_cycle1_af2pred (protein) SKESRLRRAKALAEEAIKLLEEGEYAWAAALLRAAAREAERAGNEEAAKLLREAAELAAKSALEGPKYKEEALRLAKEALEILEKE,not found

row,Binder,binding in a display sort
1,design_609_7ee6ce64-4629-41e8-bcb4-ba0da017284d_1996_dldesign_0_cycle1_af2pred (protein) AAAATAHEAIQTSTEAAEKLKKGKTEEDKELGKEIEEKRKELSRRAAEAQKEGPEAAKKAVAELAKFAEEAKKIAEEREKKRK,not found
2,design_609_7ee6ce64-4629-41e8-bcb4-ba0da017284d_2006_dldesign_0_cycle1_af2pred (protein) EKLLGEGYADIIVDNTKSVIAADPSKAEEYVETNKAKGLARAEKIKDTEAGKVLKEKVEKEAEKLLAEAKKAKAAAEAAA,not found
3,design_609_7ee6ce64-4629-41e8-bcb4-ba0da017284d_2027_dldesign_0_cycle1_af2pred (protein) MTPEELLAKIKELAKKAKEAKDEKEAKKYLEEAKAAAAELKANGTPETAKQASAAVAEAYENYAEAVFKIK,not found
4,design_609_7ee6ce64-4629-41e8-bcb4-ba0da017284d_2040_dldesign_0_cycle1_af2pred (protein) EEEEKEKKAKELEKEAVKHREEAFDKIAEGKLEEAKELAEKIRELAKKLEELGEEAKPLADRARKGARAVERLIEAAE,not found
5,design_609_7ee6ce64-4629-41e8-bcb4-ba0da017284d_2085_dldesign_0_cycle1_af2pred (protein) LEEKLKELRALAKEAAEKAKEEGATKTANLLLKGVEASPLKAVGYVLVAADLLKASEKLKPWAEKLEKAAEEV,not found
6,design_609_7ee6ce64-4629-41e8-bcb4-ba0da017284d_2235_dldesign_0_cycle1_af2pred (protein) MKAKEEAEKKVEEVVEKGEKKVEEMKGLTAEEAEKVRNEIILEGQEVAAEAKKVDPEVGKKGFEKFRKVGEKAEKAVEEVK,not found
7,design_609_7ee6ce64-4629-41e8-bcb4-ba0da017284d_2287_dldesign_0_cycle1_af2pred (protein) SDLEATELQIKAARLVAEAKRALAELTPEEGLARAKELFAEAEKAVKAAAKLLSPEAGKALVAALKERSAAILAEAEKAAAA,not found
8,design_609_7ee6ce64-4629-41e8-bcb4-ba0da017284d_2306_dldesign_0_cycle1_af2pred (protein) LSENEKLKKAADYTSKAAKLAAEAAKKYKLPPEAVKKAQEAINLLFSSTDKETAEKAVELAKEAAKYMPESVAKKFLELVEKAAEYWS,not found
9,design_609_7ee6ce64-4629-41e8-bcb4-ba0da017284d_2350_dldesign_0_cycle1_af2pred (protein) SEKKLKAQKEALKLVEEVAKYAEEDPETAPKFGKEKAEEAYKYALELGLSEEEAEKLRKTTLRLVEAEIRGAKLVAEKRKKALE,not found
10,design_609_7ee6ce64-4629-41e8-bcb4-ba0da017284d_2406_dldesign_0_cycle1_af2pred (protein) ETEKKIKYLKEALYYLHLAIESAKLGSPPEAARRFVEIGIKKALEGDEEVGKELEKLLKELSPEEAAEAGAKLVEERIKELE,not found
11,design_609_7ee6ce64-4629-41e8-bcb4-ba0da017284d_2408_dldesign_0_cycle1_af2pred (protein) SSAAEEAAKKVEETAKKIKEEGLPEEEAKKLLSEALLLVADHDSPELAERALKAFEELSKYYPGAAKAAKILKRRLEALKKN,not found
12,design_609_7ee6ce64-4629-41e8-bcb4-ba0da017284d_2409_dldesign_0_cycle1_af2pred (protein) SMEEEELRKKADEVAEKAAKIAEEADPELGKKFRERAEKAKKDPVDAYAYYVAQAAKSGGIILEKLGKEEEGKKLKELGKELEKALEE,not found
13,design_609_7ee6ce64-4629-41e8-bcb4-ba0da017284d_2421_dldesign_0_cycle1_af2pred (protein) AAKEEVEKKAEEVIKKLKEIGEKDPNAKELTDDLIKTLKKEVEKYKDDPEKAKKAVDKAEKTADSLEEAVKY,not found
14,design_609_7ee6ce64-4629-41e8-bcb4-ba0da017284d_2438_dldesign_0_cycle1_af2pred (protein) MKEEMIKEAKKLMEEGKKKFEEAVKLPASEAAEASKLMHEGHELLTEAAWLAKKAGDEELAKEAKKARKEAVKKGKEAQAASAAA,not found
15,design_609_7ee6ce64-4629-41e8-bcb4-ba0da017284d_2471_dldesign_0_cycle1_af2pred (protein) MEALKARGDLDVVADQATQIAKLAAEHPELAELGKRAAELAARAKAAQAGDPEETIKKAKELRAERRELVAETKKRLAAL,not found

# Source: publication PMC13494018
